We go through seven compounds from ChEMBL document CHEMBL2218924, “A broad activity screen in support of a chemogenomic map for kinase signalling research and drug discovery” (Biochem J, 2013).

Assay [1] addresses ALK tyrosine kinase receptor (Homo sapiens) (UniProt Q9UM73). Conditions: at 10 µM.
Assay [2] addresses T1, Activin receptor type-1B (Homo sapiens) (UniProt P36896).
T1 sequence (whole entry): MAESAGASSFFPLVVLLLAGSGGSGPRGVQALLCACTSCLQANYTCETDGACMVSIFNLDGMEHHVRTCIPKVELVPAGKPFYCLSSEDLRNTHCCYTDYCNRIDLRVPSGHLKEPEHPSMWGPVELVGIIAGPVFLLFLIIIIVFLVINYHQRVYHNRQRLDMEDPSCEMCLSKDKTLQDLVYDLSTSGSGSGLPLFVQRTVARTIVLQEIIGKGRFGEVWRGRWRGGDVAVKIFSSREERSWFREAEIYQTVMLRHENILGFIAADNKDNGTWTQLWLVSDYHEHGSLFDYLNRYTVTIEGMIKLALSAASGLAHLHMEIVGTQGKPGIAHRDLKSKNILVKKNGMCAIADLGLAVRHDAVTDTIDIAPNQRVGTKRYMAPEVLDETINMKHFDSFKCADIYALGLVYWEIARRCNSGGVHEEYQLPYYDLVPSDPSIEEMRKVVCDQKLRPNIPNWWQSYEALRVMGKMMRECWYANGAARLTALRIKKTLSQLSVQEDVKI
Conditions: at 1 µM.

Assay [3] concerns the target T1, Activin receptor type-1B (Homo sapiens). Conditions: at 10 µM.
For assay [4], the target named is T2, AMP-activated protein kinase (AMPK) alpha-1/beta-1/gamma-1 (Homo sapiens) (UniProt P54619+Q9Y478+Q13131). Conditions: at 1 µM.
Assay [5] concerns the target T2, AMP-activated protein kinase (AMPK) alpha-1/beta-1/gamma-1 (Homo sapiens). Conditions: at 10 µM.
For assay [6], the target named is T3, AMP-activated protein kinase, AMPK (Homo sapiens) (UniProt P54646+O43741+P54619+Q9UGJ0+Q9Y478+Q13131+Q9UGI9). Conditions: at 1 µM.
Assay [7] has as its target T3, AMP-activated protein kinase, AMPK (Homo sapiens). Conditions: at 10 µM.
Assay [8] addresses T4, NUAK family SNF1-like kinase 1 (Homo sapiens) (UniProt O60285).
T4 sequence (whole entry): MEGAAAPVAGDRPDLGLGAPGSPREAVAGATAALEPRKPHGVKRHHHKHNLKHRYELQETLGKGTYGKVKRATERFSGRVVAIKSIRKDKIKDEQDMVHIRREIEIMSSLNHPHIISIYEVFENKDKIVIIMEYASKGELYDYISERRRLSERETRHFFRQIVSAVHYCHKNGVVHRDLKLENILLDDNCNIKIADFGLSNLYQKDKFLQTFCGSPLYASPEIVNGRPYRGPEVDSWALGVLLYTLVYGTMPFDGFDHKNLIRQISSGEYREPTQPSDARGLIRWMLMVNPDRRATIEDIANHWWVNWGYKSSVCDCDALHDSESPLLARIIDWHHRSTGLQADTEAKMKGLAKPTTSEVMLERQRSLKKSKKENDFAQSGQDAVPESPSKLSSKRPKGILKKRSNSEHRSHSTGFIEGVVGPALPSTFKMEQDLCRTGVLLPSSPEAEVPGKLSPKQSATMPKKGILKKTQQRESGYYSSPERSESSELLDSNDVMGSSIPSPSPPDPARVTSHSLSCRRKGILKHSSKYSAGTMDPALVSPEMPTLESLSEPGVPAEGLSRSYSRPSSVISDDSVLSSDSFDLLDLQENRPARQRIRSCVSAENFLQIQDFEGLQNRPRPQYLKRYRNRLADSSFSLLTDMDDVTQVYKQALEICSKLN
Conditions: at 1 µM.

The target of assay [9] is T4, NUAK family SNF1-like kinase 1 (Homo sapiens). Conditions: at 10 µM.
Assay [10] concerns the target T5, Mitogen-activated protein kinase kinase kinase 5 (Homo sapiens) (UniProt Q99683).
T5 sequence (whole entry): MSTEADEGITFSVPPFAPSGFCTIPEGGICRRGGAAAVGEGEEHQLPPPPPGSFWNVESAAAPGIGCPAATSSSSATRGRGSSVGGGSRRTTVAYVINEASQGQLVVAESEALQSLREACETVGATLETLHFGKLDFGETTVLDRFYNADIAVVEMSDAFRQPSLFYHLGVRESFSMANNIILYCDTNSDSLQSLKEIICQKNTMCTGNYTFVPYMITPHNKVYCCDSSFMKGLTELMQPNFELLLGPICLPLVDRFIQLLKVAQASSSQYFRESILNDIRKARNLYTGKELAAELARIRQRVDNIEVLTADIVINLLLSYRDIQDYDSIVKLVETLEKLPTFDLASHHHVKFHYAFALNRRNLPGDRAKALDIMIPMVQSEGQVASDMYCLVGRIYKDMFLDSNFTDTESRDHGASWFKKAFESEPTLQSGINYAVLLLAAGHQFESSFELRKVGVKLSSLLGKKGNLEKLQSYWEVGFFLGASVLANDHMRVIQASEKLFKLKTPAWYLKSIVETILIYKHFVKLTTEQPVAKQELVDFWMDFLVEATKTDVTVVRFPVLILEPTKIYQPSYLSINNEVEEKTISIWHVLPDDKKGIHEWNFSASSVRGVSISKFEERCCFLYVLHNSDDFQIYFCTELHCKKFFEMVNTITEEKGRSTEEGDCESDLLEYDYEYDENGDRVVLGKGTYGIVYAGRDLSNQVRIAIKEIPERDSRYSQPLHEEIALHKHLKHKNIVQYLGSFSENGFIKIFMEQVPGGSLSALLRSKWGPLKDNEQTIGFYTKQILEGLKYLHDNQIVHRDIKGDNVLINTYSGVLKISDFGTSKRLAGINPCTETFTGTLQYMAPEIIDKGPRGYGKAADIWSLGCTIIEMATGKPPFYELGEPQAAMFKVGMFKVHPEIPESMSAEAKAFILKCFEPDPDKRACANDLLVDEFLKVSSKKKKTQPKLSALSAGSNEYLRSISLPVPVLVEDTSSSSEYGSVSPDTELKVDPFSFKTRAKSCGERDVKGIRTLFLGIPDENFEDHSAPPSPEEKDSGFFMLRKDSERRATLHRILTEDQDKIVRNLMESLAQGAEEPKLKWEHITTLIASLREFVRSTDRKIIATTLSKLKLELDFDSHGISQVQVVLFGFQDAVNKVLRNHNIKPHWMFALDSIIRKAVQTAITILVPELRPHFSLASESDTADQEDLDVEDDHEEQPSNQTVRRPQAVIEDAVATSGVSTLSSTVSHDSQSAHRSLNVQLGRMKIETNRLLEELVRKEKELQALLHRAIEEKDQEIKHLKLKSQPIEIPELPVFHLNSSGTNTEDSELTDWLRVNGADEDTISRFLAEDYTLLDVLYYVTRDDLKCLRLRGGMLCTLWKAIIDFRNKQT
Conditions: at 1 µM.

For assay [11], the target named is Platelet-derived growth factor receptor alpha (Homo sapiens) (UniProt P16234). Conditions: at 1 µM.
The target is the same in assay [12]. Conditions: at 10 µM.
Assay [13] addresses Platelet-derived growth factor receptor beta (Homo sapiens) (UniProt P09619). Conditions: at 1 µM.
The target is the same in assay [14]. Conditions: at 10 µM.
Assay [15] deals with T6, 3-phosphoinositide-dependent protein kinase 1 (Homo sapiens) (UniProt O15530).
T6 sequence (whole entry): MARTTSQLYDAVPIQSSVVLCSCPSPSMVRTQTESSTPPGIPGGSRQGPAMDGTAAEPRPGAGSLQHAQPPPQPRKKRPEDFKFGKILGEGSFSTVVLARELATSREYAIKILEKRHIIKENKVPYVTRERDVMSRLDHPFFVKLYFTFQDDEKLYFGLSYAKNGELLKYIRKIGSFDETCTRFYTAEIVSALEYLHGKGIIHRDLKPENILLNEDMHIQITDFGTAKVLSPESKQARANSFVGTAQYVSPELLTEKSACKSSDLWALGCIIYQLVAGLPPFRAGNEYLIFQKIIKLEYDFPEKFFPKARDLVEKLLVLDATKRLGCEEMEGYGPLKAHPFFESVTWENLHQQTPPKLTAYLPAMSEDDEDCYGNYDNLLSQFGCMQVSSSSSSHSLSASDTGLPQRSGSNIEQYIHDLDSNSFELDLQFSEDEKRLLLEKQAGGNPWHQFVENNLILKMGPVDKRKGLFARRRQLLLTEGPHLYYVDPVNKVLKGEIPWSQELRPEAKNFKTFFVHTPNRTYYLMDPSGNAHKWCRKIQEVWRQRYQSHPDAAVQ
Conditions: at 1 µM.

For assay [16], the target named is T6, 3-phosphoinositide-dependent protein kinase 1 (Homo sapiens). Conditions: at 10 µM.
Assay [17] deals with cAMP-dependent protein kinase catalytic subunit alpha (Homo sapiens) (UniProt P17612). Conditions: at 1 µM.
The target is the same in assay [18]. Conditions: at 10 µM.
Assay [19] addresses RAC-gamma serine/threonine-protein kinase (Homo sapiens) (UniProt Q9Y243). Conditions: at 1 µM.
Assay [20] has the same target. Conditions: at 10 µM.

Sequence of ALK tyrosine kinase receptor (Homo sapiens) (Q9UM73 19-1620 limits assumed): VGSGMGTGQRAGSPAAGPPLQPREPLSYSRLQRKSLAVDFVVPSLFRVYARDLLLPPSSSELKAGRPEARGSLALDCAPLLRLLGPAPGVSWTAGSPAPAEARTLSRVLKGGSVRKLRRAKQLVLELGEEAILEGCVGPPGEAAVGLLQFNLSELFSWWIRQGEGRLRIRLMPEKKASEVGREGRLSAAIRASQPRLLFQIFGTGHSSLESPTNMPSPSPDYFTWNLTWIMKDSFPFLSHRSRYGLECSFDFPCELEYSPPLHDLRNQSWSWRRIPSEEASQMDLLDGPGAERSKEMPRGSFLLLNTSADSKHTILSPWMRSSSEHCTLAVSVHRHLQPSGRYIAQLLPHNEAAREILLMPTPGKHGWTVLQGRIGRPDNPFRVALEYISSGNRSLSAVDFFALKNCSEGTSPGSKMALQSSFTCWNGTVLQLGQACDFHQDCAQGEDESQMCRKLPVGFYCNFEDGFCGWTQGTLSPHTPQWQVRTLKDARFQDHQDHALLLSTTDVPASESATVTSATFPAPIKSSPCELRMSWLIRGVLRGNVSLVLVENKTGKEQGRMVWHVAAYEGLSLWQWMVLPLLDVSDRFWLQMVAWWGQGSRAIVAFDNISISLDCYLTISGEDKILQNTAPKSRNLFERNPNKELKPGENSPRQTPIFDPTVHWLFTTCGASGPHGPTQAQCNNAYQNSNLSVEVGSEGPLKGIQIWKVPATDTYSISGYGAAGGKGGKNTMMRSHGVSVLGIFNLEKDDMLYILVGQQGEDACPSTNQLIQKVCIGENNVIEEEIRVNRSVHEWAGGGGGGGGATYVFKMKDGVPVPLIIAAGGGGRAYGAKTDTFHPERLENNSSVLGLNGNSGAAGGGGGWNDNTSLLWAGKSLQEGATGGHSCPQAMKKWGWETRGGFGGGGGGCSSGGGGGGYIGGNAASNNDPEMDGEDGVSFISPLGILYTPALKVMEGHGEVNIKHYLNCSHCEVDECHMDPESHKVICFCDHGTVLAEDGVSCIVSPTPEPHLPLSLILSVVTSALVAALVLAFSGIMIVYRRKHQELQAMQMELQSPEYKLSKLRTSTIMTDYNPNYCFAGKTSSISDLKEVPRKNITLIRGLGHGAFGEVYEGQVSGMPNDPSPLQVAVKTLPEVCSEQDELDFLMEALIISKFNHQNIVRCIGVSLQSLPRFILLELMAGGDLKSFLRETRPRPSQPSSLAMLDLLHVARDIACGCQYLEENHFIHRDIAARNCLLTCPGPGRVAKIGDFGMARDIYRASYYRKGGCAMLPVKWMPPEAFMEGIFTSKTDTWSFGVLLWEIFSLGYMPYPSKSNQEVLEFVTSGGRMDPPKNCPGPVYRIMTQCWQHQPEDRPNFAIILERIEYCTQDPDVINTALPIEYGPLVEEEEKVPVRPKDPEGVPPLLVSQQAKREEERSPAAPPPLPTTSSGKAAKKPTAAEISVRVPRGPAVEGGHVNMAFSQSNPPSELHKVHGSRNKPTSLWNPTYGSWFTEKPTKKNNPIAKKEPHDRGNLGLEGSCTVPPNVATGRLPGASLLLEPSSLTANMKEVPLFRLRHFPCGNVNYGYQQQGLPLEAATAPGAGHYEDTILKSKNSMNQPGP
Sequence of RAC-gamma serine/threonine-protein kinase (Homo sapiens) (Q9Y243 whole entry): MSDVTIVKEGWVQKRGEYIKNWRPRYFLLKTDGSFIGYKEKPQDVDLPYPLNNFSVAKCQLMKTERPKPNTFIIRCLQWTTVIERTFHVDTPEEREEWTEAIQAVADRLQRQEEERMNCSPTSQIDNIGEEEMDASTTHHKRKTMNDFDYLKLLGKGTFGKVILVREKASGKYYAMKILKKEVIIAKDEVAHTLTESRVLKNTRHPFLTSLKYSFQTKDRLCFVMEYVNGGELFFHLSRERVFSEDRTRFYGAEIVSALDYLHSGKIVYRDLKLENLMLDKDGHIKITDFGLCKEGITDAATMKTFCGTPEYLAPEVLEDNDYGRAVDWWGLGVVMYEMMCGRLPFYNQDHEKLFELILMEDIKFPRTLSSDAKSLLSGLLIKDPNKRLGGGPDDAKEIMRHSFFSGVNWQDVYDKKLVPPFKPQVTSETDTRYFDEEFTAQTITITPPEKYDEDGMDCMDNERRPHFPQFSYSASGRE
T2 sequence (P54619 whole entry): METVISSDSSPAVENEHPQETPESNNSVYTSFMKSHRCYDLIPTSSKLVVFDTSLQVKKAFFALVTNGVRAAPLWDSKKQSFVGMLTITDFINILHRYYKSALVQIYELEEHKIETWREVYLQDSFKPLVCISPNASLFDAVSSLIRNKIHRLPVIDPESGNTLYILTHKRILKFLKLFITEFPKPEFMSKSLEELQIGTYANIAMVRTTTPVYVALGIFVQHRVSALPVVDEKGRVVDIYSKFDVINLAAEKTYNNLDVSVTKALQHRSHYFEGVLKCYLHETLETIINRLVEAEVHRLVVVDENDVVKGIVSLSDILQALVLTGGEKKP
T2 sequence (Q13131 whole entry partner): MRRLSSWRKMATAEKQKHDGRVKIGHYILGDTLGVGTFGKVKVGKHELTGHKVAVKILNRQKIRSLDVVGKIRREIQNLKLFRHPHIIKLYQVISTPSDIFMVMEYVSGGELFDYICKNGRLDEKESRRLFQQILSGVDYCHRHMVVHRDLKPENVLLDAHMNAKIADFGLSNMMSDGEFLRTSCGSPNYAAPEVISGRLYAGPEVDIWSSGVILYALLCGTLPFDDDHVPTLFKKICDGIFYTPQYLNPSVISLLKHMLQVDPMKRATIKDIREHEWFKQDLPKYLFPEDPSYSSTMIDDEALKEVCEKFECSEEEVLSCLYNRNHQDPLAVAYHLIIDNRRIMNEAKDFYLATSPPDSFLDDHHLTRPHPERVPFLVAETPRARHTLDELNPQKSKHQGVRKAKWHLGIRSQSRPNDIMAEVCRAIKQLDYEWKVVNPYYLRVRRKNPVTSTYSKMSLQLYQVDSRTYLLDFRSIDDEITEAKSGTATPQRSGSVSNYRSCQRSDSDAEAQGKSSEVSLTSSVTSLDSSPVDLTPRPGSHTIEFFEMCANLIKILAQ
T2 sequence (Q9Y478 2-270 partner limits assumed): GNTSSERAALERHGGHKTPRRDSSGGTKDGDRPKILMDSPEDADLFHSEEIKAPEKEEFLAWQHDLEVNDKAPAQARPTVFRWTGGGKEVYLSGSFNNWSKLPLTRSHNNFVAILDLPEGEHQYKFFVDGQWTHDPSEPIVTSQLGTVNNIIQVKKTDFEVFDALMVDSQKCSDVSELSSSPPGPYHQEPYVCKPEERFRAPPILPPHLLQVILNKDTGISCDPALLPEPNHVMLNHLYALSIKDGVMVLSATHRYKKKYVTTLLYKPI
Sequence of Platelet-derived growth factor receptor beta (Homo sapiens) (P09619 whole entry): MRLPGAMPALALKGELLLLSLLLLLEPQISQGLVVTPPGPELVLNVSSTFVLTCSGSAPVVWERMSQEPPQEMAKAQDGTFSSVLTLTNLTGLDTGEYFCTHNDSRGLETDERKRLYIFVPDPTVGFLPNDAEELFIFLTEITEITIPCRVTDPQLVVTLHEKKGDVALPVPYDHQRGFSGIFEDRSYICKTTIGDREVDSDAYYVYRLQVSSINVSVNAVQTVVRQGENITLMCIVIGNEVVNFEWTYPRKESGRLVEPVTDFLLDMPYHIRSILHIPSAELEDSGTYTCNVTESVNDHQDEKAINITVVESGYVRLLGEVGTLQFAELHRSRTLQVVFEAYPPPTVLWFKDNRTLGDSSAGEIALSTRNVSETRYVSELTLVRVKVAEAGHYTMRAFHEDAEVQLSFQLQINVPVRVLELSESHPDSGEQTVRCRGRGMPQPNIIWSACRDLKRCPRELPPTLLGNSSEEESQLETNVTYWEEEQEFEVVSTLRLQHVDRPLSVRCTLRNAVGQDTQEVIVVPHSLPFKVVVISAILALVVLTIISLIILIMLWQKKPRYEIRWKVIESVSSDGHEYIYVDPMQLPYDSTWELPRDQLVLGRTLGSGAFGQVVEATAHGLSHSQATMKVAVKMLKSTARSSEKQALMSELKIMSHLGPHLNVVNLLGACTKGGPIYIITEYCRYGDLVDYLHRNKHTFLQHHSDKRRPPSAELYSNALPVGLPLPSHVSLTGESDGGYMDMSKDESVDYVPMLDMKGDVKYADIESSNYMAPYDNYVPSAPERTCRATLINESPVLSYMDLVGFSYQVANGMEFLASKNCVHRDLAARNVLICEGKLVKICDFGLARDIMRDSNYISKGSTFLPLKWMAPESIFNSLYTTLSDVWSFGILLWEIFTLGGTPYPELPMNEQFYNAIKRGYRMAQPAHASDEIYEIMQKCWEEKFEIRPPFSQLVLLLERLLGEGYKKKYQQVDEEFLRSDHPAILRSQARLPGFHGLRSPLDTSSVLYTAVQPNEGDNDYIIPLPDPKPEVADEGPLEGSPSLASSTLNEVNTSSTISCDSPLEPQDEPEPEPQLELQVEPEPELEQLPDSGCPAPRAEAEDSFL

`O=C(Nc1cccc(Nc2cc(Nc3cccc(C(F)(F)F)c3)ncn2)c1)C1CC1`: the residual activity in [1] turned out to be 22%; in assay [2] it was 126%; in assay [3], 124%; in [4] it was 97%; in assay [5] it was 73%; in [6], 103%. For the same compound, the residual activity in assay [7] was 74%; in assay [8] it was 90%; in [9], 127%; in [10], 104%; in [11], 110%; in assay [12], 109%. Also, the residual activity was 98% in [13]; 93% in [14]; 93% in [15]; 87% in assay [16]; 103% in assay [17]; 112% in assay [18]. Further, the residual activity in assay [19] was found to be 90%; in assay [20], 96%.

For `CC#CC(=O)Nc1cc2c(Nc3ccc(F)c(Cl)c3)ncnc2cn1`, the residual activity in assay [1] was found to be 81%; in assay [2], 137%; in [3] it was 99%; in assay [4] it was 99%; in [5], 84%; in [6], 79%. The residual activity in assay [7] was 74%; in [8], 95%; in [9], 86%; in assay [10], 104%; in assay [11], 113%; in [12], 42%. For the same compound, the residual activity was 105% in assay [13]; 86% in [14]; 102% in [15]; 100% in assay [16]; 99% in assay [17]; 77% in assay [18]. Moreover, the residual activity in assay [19] stood at 93%; in [20] it was 91%.

Consider `CO[C@H]1[C@@H](OC)C[C@H](C)[C@@H](OC)C2=CC(=O)C=C(NC(=O)/C(C)=C/C=C/[C@H](OC)[C@@H](OC(N)=O)/C(C)=C/[C@@H]1C)C2=O`, for which the residual activity in assay [1] is 50%; in [2], 112%; in assay [3], 112%; in assay [4] it was 94%; in assay [5] it was 78%; in [6], 92%. In addition, the residual activity in assay [7] worked out at 78%; in assay [8], 93%; in [9], 94%; in assay [10], 88%; in assay [11], 114%; in assay [12] it was 107%. Also, the residual activity in assay [13] was 108%; in assay [14] it was 80%; in assay [15], 112%; in [16] it was 96%; in assay [17] it was 79%; in assay [18], 70%. Besides, the residual activity is 94% in [19] and 75% in assay [20].

As for `Nc1n[nH]c2nnc(-c3c(-c4ccccc4)nn4ccccc34)cc12`, the residual activity in assay [1] was 93%; in [2], 111%; in assay [3], 86%; in assay [4], 90%; in assay [5], 82%; in [6] it was 92%. Further, the residual activity was 98% in [7]; 105% in assay [8]; 79% in assay [9]; 96% in assay [10]; 105% in assay [11]; 100% in [12]. Moreover, the residual activity in assay [13] worked out at 97%; in assay [14], 99%; in [15] it was 102%; in assay [16], 94%; in assay [17] it was 97%; in [18], 77%. Further, the residual activity in assay [19] is 99%; in assay [20] it was 82%.

Take `CC(C)n1cnc2/c(=N/c3cccc(Cl)c3)nc(NCCO)[nH]c21`: the residual activity in assay [1] came to 52%; in assay [2], 103%; in [3], 120%; in [4] it was 76%; in assay [5], 30%; in [6], 88%. For the same compound, the residual activity came to 45% in assay [7]; 75% in [8]; 29% in [9]; 90% in assay [10]; 105% in [11]; 107% in assay [12]. For the same compound, the residual activity in [13] stood at 108%; in [14], 113%; in assay [15] it was 96%; in assay [16], 81%; in assay [17], 96%; in assay [18] it was 89%. The residual activity in [19] turned out to be 95%; in assay [20], 76%.

As to `O=C1c2ccccc2-[n+]2ccc3c([nH]c4ccccc43)c21`, the residual activity in assay [1] was 83%; in assay [2] it was 110%; in assay [3], 114%; in [4] it was 95%; in assay [5], 94%; in assay [6], 101%. Besides, the residual activity is 93% in [7]; 97% in assay [8]; 83% in [9]; 89% in assay [10]; 107% in assay [11]; 103% in assay [12]. The residual activity in assay [13] stood at 110%; in [14], 102%; in assay [15] it was 100%; in [16], 102%; in [17], 94%; in assay [18], 98%. Besides, the residual activity in [19] came to 112%; in [20], 87%.

`CC[n+]1c(/C=C/N(C)c2ccccc2)n(-c2ccccc2)c2ccc(-c3nc4ccccc4s3)cc21`: the residual activity in [1] stood at 69%; in [2], 122%; in assay [3], 87%; in assay [4], 97%; in assay [5], 75%; in assay [6], 116%. The residual activity was determined as 91% in assay [7]; 121% in assay [8]; 89% in assay [9]; 106% in assay [10]; 117% in assay [11]; 94% in assay [12]. For the same compound, the residual activity in assay [13] was determined as 103%; in assay [14] it was 125%; in assay [15] it was 121%; in assay [16] it was 149%; in assay [17] it was 110%; in assay [18], 146%. The residual activity in assay [19] was determined as 105%; in assay [20], 65%.
